We go through nine compounds from PubChem BioAssay (NCI).

The panel holds about 83,000 compounds, 20% with a hit somewhere; the sample as a whole holds those more often.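 Note: values are percent growth. 100 is the growth of untreated cells, values between 100 and 0 indicate rising inhibition; between -100 and 0 indicates cell death.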 A number with no mark means an inactive call. Activity calls are given as the source filed them. How the source made its calls: active means growth percent below 10; inactive means the rest.

Common to all, as to test: NCI-60 one-dose screen, 48 h (100 = growth as untreated, 0 = no growth, -100 = all killed)
Conditions in all cases: 10 µM

Experiment [1] relates to NCI-H226 lung.
In experiment [2] the test system is NCI-H322M lung.
The subject of experiment [3] is HOP-62 NSCLC.
In experiment [4] the test system is NCI-H460 lung.
Experiment [5] has as its system NCI-H522 lung.
Experiment [6] deals with A549/ATCC NSCLC.
Experiment [7] has as its system 786-0 renal.
Experiment [8] concerns COLO 205 colon.
Experiment [9] has as its system DU-145 prostate.
The subject of experiment [10] is K-562 leukemia.
Experiment [11] concerns MALME-3M melanoma.
In experiment [12] the test system is MDA-MB-231 breast.
Experiment [13] has as its system RXF 393 renal.
The test system of experiment [14] is SF-268 CNS.
The test system of experiment [15] is SF-295 CNS.
The test system of experiment [16] is SF-539 CNS.
For experiment [17], the system named is UACC-257 melanoma.
Experiment [18] deals with M14 melanoma.
Experiment [19] deals with HCT-15 colon.

`CCCCCCc1cc(N=Nc2ccc(S(=O)(=O)Nc3cc(C)nc(C)n3)cc2)c(O)cc1O`: the growth in [1] is 98%; in [2], 93.5%; in experiment [3] it was 107%; in [4] it was 110%; in [5] it was 90.1%; in [6] it was 106%. Moreover, the growth in experiment [7] was 102%; in experiment [8], 103%; in experiment [9], 114%; in experiment [10] it was 93.8%; in experiment [11], 93.1%; in [12], 111%. The growth is 118% in experiment [13]; 110% in experiment [14]; 98.7% in [15]; 97.1% in experiment [16]; 102% in [17]; 94.2% in experiment [18]. Besides, the growth in [19] was 103%.
On to `O=S(=O)(NCCCNc1nccc(-c2c(-c3ccc(F)cc3)nc3sccn23)n1)c1ccc(F)cc1`, for which the growth in experiment [1] is 40%; in [2], 43.2%; in experiment [4], 26.9%; in [5], 36.4%; in experiment [6], 25.9%; in experiment [7], 59%. Further, the growth in experiment [8] is 21%; in experiment [9] it was 44.6%; in [10] it was 13.5%; in experiment [11], 48.5%; in [12], 73.3%; in experiment [13] it was 57.9%. In addition, the growth in [14] was 45.4%; in experiment [15], 25.4%; in [16], 78.1%; in experiment [17], 57.2%; in experiment [18], 44.4%; in experiment [19], 38.4%.
With `O=C1c2ccc3c4c(ccc(c24)C(=O)N1CCNCc1ccccc1)C(=O)N(CCNCc1ccccc1)C3=O`, the growth in [1] is 115%; in experiment [2], -43% (active); in experiment [3], 95.6%; in [4], -26.7% (active); in experiment [5], -51.2% (active); in experiment [6], 12.8%. In addition, the growth in experiment [7] was 52.4%; in [8], 24.1%; in [9] it was 20.7%; in [10], 1.04% (active); in experiment [11] it was -68.4% (active); in experiment [12] it was 39.9%. The growth in experiment [13] was 90.5%; in experiment [14] it was 7.12% (active); in experiment [15], -28.2% (active); in experiment [16], -54.2% (active); in [17] it was 95.8%; in experiment [19], -25.9% (active).
Regarding `O=C1OCC2=C1C(c1ccc(Cl)c(Cl)c1)c1cc3c(cc1N2CCO)OCCO3` (configuration not stated), the growth was 25.4% in experiment [1]; 37.3% in experiment [2]; 34.1% in [3]; 6.2% (active) in experiment [4]; -26.7% (active) in [5]; 22.6% in experiment [6]. The growth was 25.7% in [7]; -11.9% (active) in experiment [8]; 6.74% (active) in experiment [9]; 17.8% in [10]; 26.6% in experiment [12]; 8.18% (active) in [13]. The growth in [14] was 43.1%; in [15] it was -12.8% (active); in experiment [16], 2.76% (active); in experiment [17] it was 59.9%; in [18] it was 12.4%; in experiment [19] it was 18.3%.
On to `COc1cc(Nc2ncnc(Nc3ccc4c(n3)NC(=O)C(C)(C)O4)n2)cc(OC)c1OC`, for which the growth in experiment [1] is -27.7% (active); in experiment [2], 4.97% (active); in experiment [3], 13.6%; in experiment [4] it was 12.1%; in experiment [5], -11.6% (active); in experiment [6], -23.1% (active). Further, the growth in experiment [7] was 8.87% (active); in experiment [8] it was -2.65% (active); in [9], 18.8%; in experiment [10], 34.6%; in experiment [11] it was 28.2%; in experiment [12], 3.82% (active). The growth was -86.6% (active) in [13]; -21% (active) in experiment [14]; 19.6% in [15]; -59.3% (active) in experiment [16]; 30.2% in [17]; 40% in [18]. Also, the growth in experiment [19] was 22.9%.
For `O=C(O)CN1C(=O)c2cccc3cccc(c23)C1=O`, the growth in [1] is 96.5%; in experiment [2], 102%; in experiment [3], 97.4%; in experiment [4] it was 110%; in experiment [5], 94.1%; in experiment [6], 95.4%. In addition, the growth in experiment [7] is 91.7%; in experiment [8] it was 105%; in experiment [9], 117%; in [11] it was 102%; in experiment [12], 85.1%; in experiment [14], 122%. In addition, the growth in [15] was 99.7%; in [16], 98.7%; in experiment [17], 98.2%; in experiment [18], 99.6%; in [19], 108%.
As for `CC1CN(Cc2ccccc2)C(=O)NC1=O` (configuration not stated), the growth in [1] was 106%; in [2] it was 122%; in experiment [3] it was 105%; in experiment [4], 109%; in experiment [5], 91.8%; in [6], 103%. Moreover, the growth in experiment [7] is 112%; in experiment [8], 108%; in [10] it was 108%; in experiment [11], 106%; in experiment [12], 107%; in experiment [13], 124%. Also, the growth was 103% in experiment [14]; 126% in experiment [15]; 107% in experiment [16]; 102% in experiment [17]; 111% in [18]; 112% in experiment [19].
Take `COc1cc(Cc2cc(-c3ccc(Cl)cc3)n[nH]c2=O)ccc1O`: the growth was 224% in experiment [1]; 119% in [2]; 104% in [3]; 74.2% in [4]; 105% in experiment [5]; 58.6% in experiment [6]. For the same compound, the growth in experiment [7] is 103%; in experiment [8] it was 111%; in experiment [9], 128%; in [10], 78.5%; in experiment [11] it was 108%; in experiment [12], 100%. For the same compound, the growth was 93.2% in experiment [14]; 124% in experiment [15]; 98.4% in [16]; 128% in experiment [17]; 104% in experiment [19].
For the compound `CN(C)CCOc1nc2ccccc2c2c1-c1ccc(Cl)cc1C2=O`, the growth in experiment [1] is 3.47% (active); in experiment [2], -34% (active); in experiment [3], -20.4% (active); in [4], -20.7% (active); in experiment [5], -65.5% (active); in [6] it was -28.4% (active). In addition, the growth was 12.7% in experiment [7]; -76.1% (active) in [8]; -14.2% (active) in [9]; -29.9% (active) in [10]; 14.8% in experiment [12]; -35.6% (active) in experiment [13]. Also, the growth in experiment [14] is -25.3% (active); in experiment [15] it was -27.9% (active); in experiment [16], -1.7% (active); in experiment [17], -68% (active); in experiment [18], -83.4% (active); in [19], 5.59% (active).
